Assay results taken from the supplement of paper PMC10681739.

Tests used:
[1] = molecular target: T1, ETS1 (UniProt P14921); assay: ETS1 binding intensity (PBM fluorescence), ETS1 alone (arbitrary fluorescence units); higher = stronger binding; settings: ETS1 concentration 1 nM; RUNX1 concentration 0 nM
T1 sequence: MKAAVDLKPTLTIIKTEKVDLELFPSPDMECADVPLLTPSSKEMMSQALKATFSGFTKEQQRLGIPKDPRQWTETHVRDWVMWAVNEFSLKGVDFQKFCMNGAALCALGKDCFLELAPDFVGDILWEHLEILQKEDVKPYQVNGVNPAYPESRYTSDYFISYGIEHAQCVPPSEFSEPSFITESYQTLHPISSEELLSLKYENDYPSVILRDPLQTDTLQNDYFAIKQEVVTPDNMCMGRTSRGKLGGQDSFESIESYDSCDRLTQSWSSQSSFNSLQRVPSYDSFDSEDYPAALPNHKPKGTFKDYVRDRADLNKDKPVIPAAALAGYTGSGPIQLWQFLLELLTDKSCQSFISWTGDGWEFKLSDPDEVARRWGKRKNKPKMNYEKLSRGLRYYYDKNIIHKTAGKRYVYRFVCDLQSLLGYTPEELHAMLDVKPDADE

[2] = molecular target: T1, ETS1; assay: ETS1 binding intensity (PBM fluorescence) in presence of RUNX1, normalised to ETS1-only experiment (arbitrary fluorescence units); higher = stronger binding; settings: ETS1 concentration 1 nM; RUNX1 concentration 25 nM

In the case of CCGCCTCCGGAAGAATTCTCTGCGGGCATGTTGCTG, the ETS1 binding intensity [1] is reported as 736 and the ETS1 binding intensity [2] is reported as 775.

Sequence TACCACTGAAAGGATGTGCGGGTAGAAATGAGCAAT has an ETS1 binding intensity [1] of 830 and an ETS1 binding intensity [2] of 938.

CCGAGACACATGGGATGTGGGCGGGAGGAGGAATTG gave an ETS1 binding intensity [1] of 715 and an ETS1 binding intensity [2] of 941.

AGCACGCCGGGAAATGGAGTCTCAGGTGGTTTTTAA showed an ETS1 binding intensity [1] of 443 and an ETS1 binding intensity [2] of 364.

Sequence CCAGGATGTAGTTTGGCCACTATTGAGTGGTTTGTT has an ETS1 binding intensity [1] of 448 and an ETS1 binding intensity [2] of 502.

With TGACGGCCAGGAAGCCTGAAGCCGCAGGGGCCGCCG the ETS1 binding intensity [1] was 345 and the ETS1 binding intensity [2] was 595.

TGGTGTGACCAGGATGTGAACCGCGGCAAGCTGCCT showed an ETS1 binding intensity [1] of 995 and an ETS1 binding intensity [2] of 992.

TGCCCCCTCCCCCTTCCGCTGTGGCCACCGGCTTTG was tested, and the ETS1 binding intensity [1] was 764 and the ETS1 binding intensity [2] was 780.

CAGCTGCCTCCAGGAAGCGGTAAGTGACTCTGGTGG was tested, and the ETS1 binding intensity [1] was 1150 and the ETS1 binding intensity [2] was 1660.
